Assay outcomes as filed in PubChem.
hgDAF-12 ag – hgDAF-12 agonism, primary luciferase screen; actives 1.8% (n = 370,000); HEK293 GAL4-hgDAF12 UAS-luciferase reporter, agonist luminescence; normalized to butyrate control; activation, % at 6.8 µM;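 active means activation above a cutoff set at the mean of all screened compounds plus 3 SD, cut at about 10% in these data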
hcDAF12 agonist – H. contortus DAF-12 activation, primary screen | HEK293 hcDAF-12 lit1-tk-luc reporter, luminescence; 0% DMSO, 100% Δ7-dafachronic acid | activation, % at 6.8 µM | actives 1.4% (n = 370,000) | AID 652067;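 active means activation above the mean of all tested compounds plus 3 SD, cut at about 5.5% in these data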
ssDAF12 agonist – activates DAF-12 receptor from parasite S. stercoralis | actives 1% (n = 370,000) | activation, % at 6.8 µM | HEK293 ssDAF-12/GRIP1 lit1-tk-luc reporter, luminescence; % of 3 µM dafachronic acid response;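 active means activation above the mean over all tested compounds plus 3 SD, cut at about 0.9% in these data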
DAX1 inh-1 – blocks DAX1 repression of SF-1 activated StAR promoter; HEK293T StAR-luciferase reporter, SF-1/DAX-1 repression relief; inhibition, % at 6.8 µM; actives 1.1% (n = 370,000);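 active means inhibition above the mean over all tested compounds plus 3 SD, cut at about 3.6% in these data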;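 further: higher inhibition means more luminescence from relief of DAX-1 repression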
DAX1 inh-2 – inhibitors of human orphan nuclear receptor DAX1 (NR0B1) | P51843 | actives 0.99% (n = 340,000) | inhibition, % at 6.75 µM | HEK293 Gal4-DAX1 luciferase reporter, luminescence | AID 504766;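 active means inhibition above the mean over all tested compounds plus 3 SD, cut at about 4.2% in these data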;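 further: inhibition shows as a rise in luminescence from relieved DAX1 repression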
DAX1 conf – NR0B1 (human) inhibition, confirmation; shares compounds with DAX1 inh-1; HEK293T StAR-promoter luciferase reporter, SF-1/DAX-1 repression; inhibition, % at 6.8 µM; actives 87% (n = 2,400);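 active means inhibition above the average of every tested compound plus 3 SD, cut at about 3.8% in these data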;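 further: active compounds raise luminescence by relieving repression of the StAR reporter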
Target sequence (P51843 whole entry, looked up): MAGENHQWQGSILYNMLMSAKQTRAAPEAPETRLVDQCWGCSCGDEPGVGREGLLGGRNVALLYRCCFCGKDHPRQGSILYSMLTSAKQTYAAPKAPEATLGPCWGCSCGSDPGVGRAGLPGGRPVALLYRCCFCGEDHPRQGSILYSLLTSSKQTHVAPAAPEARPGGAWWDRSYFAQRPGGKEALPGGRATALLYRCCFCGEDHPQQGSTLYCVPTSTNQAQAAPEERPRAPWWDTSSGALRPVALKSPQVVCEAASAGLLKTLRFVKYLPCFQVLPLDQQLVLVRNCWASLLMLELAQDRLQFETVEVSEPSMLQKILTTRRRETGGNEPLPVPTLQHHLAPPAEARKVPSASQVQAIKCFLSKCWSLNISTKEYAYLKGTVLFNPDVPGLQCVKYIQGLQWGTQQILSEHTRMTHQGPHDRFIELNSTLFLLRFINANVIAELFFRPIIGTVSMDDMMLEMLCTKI
SF1 AF2mut Luc – counter-screen for DAX1 inhibitors: nonselective inhibitors with SF-1 AF2 mutant | HEK293 StAR-luciferase, luminescence | inhibition, % at 6.8 µM | actives 78% (n = 2,400) | shares compounds with DAX1 inh-1;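 active means inhibition above the mean of all tested compounds plus 3 SD, cut at about 3% in these data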
LXR ag – LXR-beta agonism as hcDAF-12 counter-screen; 3,400 tested, under 10 active; AID 743027; activation, % at 6.8 µM; HEK293 Gal4-LXR tk-luc reporter, luminescence, 24 h; normalized: DMSO 0%, positive control 100%; shares compounds with hcDAF12 agonist;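 active means mean percent activation of the reporter above a cutoff set as the average over tested compounds plus their standard deviation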
hcDAF12 ag – hcDAF-12 agonism, confirmation assay; HEK293 hcDAF-12 lit1-tk-luc reporter, luminescence; % of Δ7-dafachronic acid response; activation, % at 6.8 µM; shares compounds with hcDAF12 agonist; AID 743032; actives 61% (n = 3,400);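 active means mean activation across triplicate tests above the threshold derived from the earlier primary screen, cut at about 5.5% in these data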
hgDAF12 conf – hgDAF-12 agonism, confirmation assay; shares compounds with hgDAF-12 ag; actives 80% (n = 3,300); HEK293 GAL4-hgDAF12 luciferase reporter, agonist mode; percent of butyrate response; activation, % at 6.8 µM;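 active means mean activation over triplicate wells above the hit cutoff derived from the earlier primary screen, cut at about 11% in these data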
LXR ag 2 – counter-screen for DAF-12 agonists: agonists of human LXR-beta; shares compounds with hgDAF-12 ag; HEK293 Gal4-LXR luciferase reporter, 24 h; activation, % at 6.8 µM; 3,300 tested, under 10 active; AID 743051;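 active means mean activation of the triplicate above a set limit carried over from the primary screen, none filed active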
Each line names hits and unclear results; the compound was inactive in the other large screens (follow-up assays come after a bar, where shown). Only some compounds are listed: those with a hit (about 4.1% of all), similar ones and a draw of the others.

CC(NC(=O)c1cc(COc2ccccc2)on1)c1nccs1 (stereo unspecified)	hgDAF-12 ag 20, hcDAF12 agonist 7.9, DAX1 inh-1 7.3 | DAX1 conf 8.3 | SF1 AF2mut Luc 5.2 | LXR ag inactive | hcDAF12 ag 6.0 | hgDAF12 conf 19 | LXR ag 2 inactive
C/C(=N\NC(=O)c1cccs1)c1cccnc1	hgDAF-12 ag 24.6, hcDAF12 agonist 8.4, DAX1 inh-1 5.5 | DAX1 conf inactive | SF1 AF2mut Luc inactive | LXR ag inactive | hcDAF12 ag inactive | hgDAF12 conf inactive | LXR ag 2 inactive
Cc1ccc(N(Cc2cc(=O)[nH]c3ccccc23)C(=O)C(C)C)cc1	none
O=C(/C=C/c1ccc([N+](=O)[O-])cc1)Nc1ncc([N+](=O)[O-])s1	hgDAF-12 ag 27, hcDAF12 agonist 12, DAX1 inh-1 7.4 | DAX1 conf inactive | SF1 AF2mut Luc inactive | LXR ag inactive | hcDAF12 ag 5.8 | hgDAF12 conf inactive | LXR ag 2 inactive
Cc1[nH]c2ccccc2c1/C=N\NC(=O)CNc1ccc2c(c1)OCO2	none
Cc1cc(Cl)c(Cl)cc1S(=O)(=O)NCCCn1ccnc1	none
CCOC(=O)CSc1nc2cc(OC)ccc2cc1C#N	hgDAF-12 ag 13.4, hcDAF12 agonist 7.2, DAX1 inh-1 4.8 | DAX1 conf 14.9 | SF1 AF2mut Luc 8.1 | LXR ag inactive | hcDAF12 ag inactive | hgDAF12 conf 20.0 | LXR ag 2 inactive
O=C(Nc1ccc2c(c1)OCO2)Nc1ccccc1F	hgDAF-12 ag 19.4, DAX1 inh-1 10.8 | DAX1 conf 12.5 | SF1 AF2mut Luc 6.9 | hgDAF12 conf 15.3 | LXR ag 2 inactive
Cc1cccc(-c2noc(-c3csc([C@@H]4C[C@H](O)[C@@H](CO)O4)n3)n2)c1	hgDAF-12 ag 18.3, DAX1 inh-1 9.8 (no result: DAX1 inh-2) | DAX1 conf 16.0 | SF1 AF2mut Luc 9.5 | hgDAF12 conf 19.5 | LXR ag 2 inactive
Oc1ccccc1-c1cc(-c2ccccc2Cl)[nH]n1	hgDAF-12 ag 25.1, hcDAF12 agonist 19.2, ssDAF12 agonist 4.0, DAX1 inh-1 8.6 | DAX1 conf 18.7 | SF1 AF2mut Luc 10.5 | LXR ag inactive | hcDAF12 ag 14.7 | hgDAF12 conf 26.8 | LXR ag 2 inactive
C/C(=N\NC(=O)c1ccc2ccccc2c1)c1cccs1	hgDAF-12 ag 13.5, DAX1 inh-1 9.8 | DAX1 conf 7.5 | SF1 AF2mut Luc 5.0 | hgDAF12 conf 20.6 | LXR ag 2 inactive
C[C@@H]1ON(C)[C@H]2C[C@H]3c4[nH]c5c(-c6ccc7c(c6)OCO7)cccc5c4CCN3C(=O)[C@@H]12	none (no result: DAX1 inh-2)
COc1ccc2nc(C(c3ccc(C)cc3)n3c(-c4ccccc4Br)nc4ccccc43)[nH]c2c1 (stereo unspecified)	hgDAF-12 ag 14.0, DAX1 inh-1 5.8 (no result: DAX1 inh-2) | DAX1 conf 8.5 | SF1 AF2mut Luc 5.5 | hgDAF12 conf 16.5 | LXR ag 2 inactive
